We go through 28 compounds from PubChem BioAssay (NCATS).

In test [1] the target is Bile acid receptor (Homo sapiens) (UniProt Q96RI1). The test can be described thus: qHTS assay for small molecule antagonists of farnesoid X receptor signaling (AID 588526). Note: % is set by controls: 0 for no effect and ±100 for the full control effect. The procedure, abridged:
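Antagonist mode: titrated compounds tested against chenodeoxycholic acid stimulation (normalized to 50 uM CDCA and DMSO) in GeneBLAzer HEK293T cells for 16 h. Beta-lactamase read by CCF4 fluorescence; IC50 from Hill fits.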
(In general: In qHTS, concentration-response curves come from the screen itself.)

For test [2] the target is unchanged. The test can be described thus: qHTS assay for small molecule agonists of farnesoid X receptor signaling (AID 588527).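 Note: series mostly up to about 77 µM; 0% = vehicle basal and 100% = reference agonist.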 The settings on record: HEK293T FXR-UAS-bla, beta-lactamase ratio, 16 h; stronger effect = higher value. The essentials:
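FXR-UAS-bla HEK293T cells (10% dialyzed FBS) preincubated 5-7 h at 37 C, then compounds at up to 92 uM for 16 h at 37 C. CCF4 beta-lactamase read-out after 2 h RT. Normalized to chenodeoxycholic acid (100 uM) and DMSO; Hill fit gave EC50 and efficacy.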

For test [3], the target named is Glucocorticoid receptor (Homo sapiens) (UniProt P04150). The experiment in a line: qHTS assay for small molecule agonists of glucocorticoid receptor signaling (AID 588532; active = well fitted curve in the direction sought with a large enough effect in the signal ratio, with a control signal flat; the % refers to the signal ratio;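 note: 100% = dexamethasone at 0.1 µM and 0% = DMSO only wells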). To be noted: HeLa MMTV-bla, beta-lactamase ratio, agonist, 18 h; stronger effect = higher value; percent of dexamethasone control, DMSO zero. The procedure, abridged:
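Cells were plated and rested 3-5 h at 37 C, compounds were added in titration and incubated 18 h, then CCF4 substrate was loaded for 2 h at RT before reading blue/green fluorescence. EC50 came from Hill-equation fitting.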

Test [4] shares this target. The experiment in a line: qHTS assay for small molecule antagonists of glucocorticoid receptor signaling (AID 588533; active = well fitted inhibition curve with a large enough effect in the signal ratio, with a control signal flat, not every such curve was filed as active; the % refers to the signal ratio;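 note: cells stimulated with 2 nM dexamethasone as agonist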; note: potency is the fitted concentration of half-maximal effect). The procedure, abridged: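 Antagonist-mode qHTS: compound titrations added to GRE-bla HeLa cells, then dexamethasone 2 nM final; 18 h, 37 C. CCF4 FRET fluorescence normalized to dexamethasone and DMSO; IC50 from Hill fit.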
Test [5] addresses Peroxisome proliferator-activated receptor delta (Homo sapiens) (UniProt Q03181). The experiment in a line: qHTS assay for small molecule agonists of peroxisome proliferator-activated receptor delta signaling (AID 588534).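 Note: 0% = DMSO basal wells and 100% = positive control agonist at 10 µM.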 The procedure, abridged: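 Cell-based beta-lactamase reporter assay run in agonist mode: cells seeded and incubated 5 hrs at 37 C, compounds added and incubated 18 hrs at 37 C. CCF4 dye fluorescence read after 2 hrs at RT; EC50 and efficacy from Hill fits.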

Test [6] addresses Estrogen receptor (Homo sapiens) (UniProt P03372). The experiment in a line: qHTS assay for small molecule agonists of estrogen receptor alpha signaling (AID 588514).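 Note: 0% = vehicle only and 100% = reference agonist; nearly all actives have a fitted effect of over 70% in size.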 The procedure, abridged: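 ER-alpha-UAS-bla GripTite HEK 293 cells in medium with 2% charcoal/dextran-treated FBS were treated with compound titrations at 37 C for 18 hrs; beta-lactamase reporter read by CCF4 fluorescence after 2 hrs at RT.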

The target in test [7] is Androgen receptor (Homo sapiens) (UniProt P10275). The test can be described thus: qHTS assay for small molecule agonists of androgen receptor signaling (AID 588515; active = well fitted curve in the direction sought with a large enough effect in the signal ratio, with a control signal flat; the % refers to the signal ratio; note: % is set by controls: 0 for no effect and ±100 for the full control effect). The settings on record: AR-UAS-bla HEK293, beta-lactamase ratio, agonist 16 h; stronger effect = higher value. The procedure, abridged:
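EC50 and efficacy came from Hill fits of titrations (up to 92 uM) normalized to 30 nM R1881 as 100% and DMSO as 0%. Compound exposure was 16 h at 37 C on AR-UAS-bla HEK293 cells, with a 405/460/530 nm CCF4 fluorescence read.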

The target is the same in test [8]. The test can be described thus: qHTS assay for small molecule antagonists of androgen receptor signaling (AID 588516; active = well fitted curve in the direction sought with a large enough effect in the signal ratio, with a control signal flat, not every such curve was filed as active; the % refers to the signal ratio; note: potency is the fitted concentration of half-maximal effect). The essentials:
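AR-UAS-bla GripTite HEK 293 cells (2000/well) treated with compound titrations plus 10 nM R1881 for 16 h at 37C. Beta-lactamase read by CCF4 FRET (460/530 nm); IC50 from Hill fits, normalized to R1881 and DMSO control wells.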

A short description of test [9]: qHTS assay for small molecule antagonists of peroxisome proliferator-activated receptor delta signaling (AID 588535; active = well fitted inhibition curve with a large enough effect in the signal ratio, with a control signal flat, not every such curve was filed as active; the % refers to the signal ratio; note: potency is the fitted concentration of half-maximal effect;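 for max response: cells co-treated with a PPAR-delta agonist as stimulator during compound exposure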). To be noted: HEK293T PPARd-UAS-bla, beta-lactamase FRET ratio, 18 h; 460 nm channel. The essentials: (§1)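 Cells were seeded at 4000 per well in assay medium containing 2% charcoal/dextran FBS and held 5 hrs at 37 C. Compounds were then added for 18 hrs. CCF4 substrate was applied for 2 hrs at room temperature before fluorescence reading.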

For test [10], the target named is Peroxisome proliferator-activated receptor delta (Homo sapiens) (UniProt Q03181). Described as above. The essentials:
as §1

SMILES strings stand for the structures. Where “and” joins values, the source holds several entries; their conditions need not be identical. Identical values can stand only once. Results filed as inconclusive are left out. Calls of active or inactive are those of the source. Unless noted, calls come from the whole dose curve.

Glucocorticoid receptor (Homo sapiens), sequence (P04150 whole entry, looked up): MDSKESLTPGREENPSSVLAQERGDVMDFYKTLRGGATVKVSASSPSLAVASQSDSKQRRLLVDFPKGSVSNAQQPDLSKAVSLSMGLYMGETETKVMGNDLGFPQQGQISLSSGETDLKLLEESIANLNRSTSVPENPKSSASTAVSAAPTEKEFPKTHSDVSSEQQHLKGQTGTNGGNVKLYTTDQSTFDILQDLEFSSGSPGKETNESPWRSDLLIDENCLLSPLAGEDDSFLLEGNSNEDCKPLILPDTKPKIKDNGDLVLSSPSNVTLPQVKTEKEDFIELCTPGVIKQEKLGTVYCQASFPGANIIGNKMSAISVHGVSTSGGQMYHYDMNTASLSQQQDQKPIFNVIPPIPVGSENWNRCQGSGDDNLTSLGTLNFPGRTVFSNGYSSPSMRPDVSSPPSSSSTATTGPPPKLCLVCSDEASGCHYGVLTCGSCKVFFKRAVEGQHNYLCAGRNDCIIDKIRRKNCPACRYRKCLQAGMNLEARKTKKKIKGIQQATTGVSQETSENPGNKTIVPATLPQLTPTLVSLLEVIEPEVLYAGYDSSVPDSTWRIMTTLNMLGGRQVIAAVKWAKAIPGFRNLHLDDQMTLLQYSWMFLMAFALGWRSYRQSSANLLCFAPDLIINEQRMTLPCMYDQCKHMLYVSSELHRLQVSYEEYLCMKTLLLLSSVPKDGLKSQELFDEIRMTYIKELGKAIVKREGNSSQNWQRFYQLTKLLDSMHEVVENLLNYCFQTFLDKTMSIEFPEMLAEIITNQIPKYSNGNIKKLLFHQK
Androgen receptor (Homo sapiens), sequence (P10275 whole entry, looked up): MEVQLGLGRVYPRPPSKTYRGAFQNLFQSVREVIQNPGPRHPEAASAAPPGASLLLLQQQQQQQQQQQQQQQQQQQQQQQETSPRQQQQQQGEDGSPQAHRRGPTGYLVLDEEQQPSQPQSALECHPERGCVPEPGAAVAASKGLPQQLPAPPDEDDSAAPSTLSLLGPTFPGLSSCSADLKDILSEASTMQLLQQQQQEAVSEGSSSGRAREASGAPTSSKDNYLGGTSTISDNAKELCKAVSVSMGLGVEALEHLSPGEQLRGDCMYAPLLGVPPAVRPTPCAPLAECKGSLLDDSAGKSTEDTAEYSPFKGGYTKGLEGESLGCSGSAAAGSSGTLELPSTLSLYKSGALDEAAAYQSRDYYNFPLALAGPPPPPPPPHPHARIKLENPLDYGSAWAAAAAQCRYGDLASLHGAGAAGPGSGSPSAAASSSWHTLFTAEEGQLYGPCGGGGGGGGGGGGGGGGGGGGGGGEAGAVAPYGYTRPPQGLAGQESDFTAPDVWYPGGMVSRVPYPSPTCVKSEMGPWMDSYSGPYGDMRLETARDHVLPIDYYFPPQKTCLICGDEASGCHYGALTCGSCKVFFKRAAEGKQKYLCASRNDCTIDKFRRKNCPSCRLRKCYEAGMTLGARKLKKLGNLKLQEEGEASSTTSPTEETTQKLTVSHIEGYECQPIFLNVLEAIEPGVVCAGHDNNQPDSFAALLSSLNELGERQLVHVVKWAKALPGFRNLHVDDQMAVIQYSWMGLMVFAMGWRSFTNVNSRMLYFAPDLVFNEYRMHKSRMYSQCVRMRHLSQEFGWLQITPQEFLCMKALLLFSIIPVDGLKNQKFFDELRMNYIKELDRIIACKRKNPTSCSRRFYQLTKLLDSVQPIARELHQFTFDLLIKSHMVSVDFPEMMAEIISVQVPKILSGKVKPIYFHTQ
Bile acid receptor (Homo sapiens), sequence (Q96RI1 whole entry, looked up): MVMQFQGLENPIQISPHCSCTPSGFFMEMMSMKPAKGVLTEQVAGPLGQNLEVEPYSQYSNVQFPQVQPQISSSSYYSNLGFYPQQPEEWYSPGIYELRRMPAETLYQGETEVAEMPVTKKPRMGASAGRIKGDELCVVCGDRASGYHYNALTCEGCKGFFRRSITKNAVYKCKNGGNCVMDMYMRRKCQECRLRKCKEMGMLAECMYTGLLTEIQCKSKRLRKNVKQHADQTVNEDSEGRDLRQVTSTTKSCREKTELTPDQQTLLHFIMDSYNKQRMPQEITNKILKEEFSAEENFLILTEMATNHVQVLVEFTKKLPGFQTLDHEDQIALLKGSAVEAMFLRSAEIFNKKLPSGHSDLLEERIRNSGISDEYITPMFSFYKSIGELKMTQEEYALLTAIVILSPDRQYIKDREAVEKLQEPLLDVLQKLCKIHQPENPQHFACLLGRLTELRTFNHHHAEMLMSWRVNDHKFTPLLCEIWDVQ
Peroxisome proliferator-activated receptor delta (Homo sapiens), sequence (Q03181 whole entry, looked up): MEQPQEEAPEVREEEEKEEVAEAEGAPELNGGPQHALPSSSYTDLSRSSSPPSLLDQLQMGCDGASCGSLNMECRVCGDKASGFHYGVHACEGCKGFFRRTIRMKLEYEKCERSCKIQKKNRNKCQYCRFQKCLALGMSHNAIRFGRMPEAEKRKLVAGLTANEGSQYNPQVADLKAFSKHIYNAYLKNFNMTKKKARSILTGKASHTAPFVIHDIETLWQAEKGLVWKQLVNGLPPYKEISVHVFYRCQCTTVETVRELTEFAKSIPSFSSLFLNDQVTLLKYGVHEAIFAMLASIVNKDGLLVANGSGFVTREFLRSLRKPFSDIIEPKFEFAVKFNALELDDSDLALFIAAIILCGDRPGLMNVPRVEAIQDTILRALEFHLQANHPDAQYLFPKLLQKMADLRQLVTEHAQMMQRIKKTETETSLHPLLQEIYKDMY
Estrogen receptor (Homo sapiens), sequence (P03372 whole entry, looked up): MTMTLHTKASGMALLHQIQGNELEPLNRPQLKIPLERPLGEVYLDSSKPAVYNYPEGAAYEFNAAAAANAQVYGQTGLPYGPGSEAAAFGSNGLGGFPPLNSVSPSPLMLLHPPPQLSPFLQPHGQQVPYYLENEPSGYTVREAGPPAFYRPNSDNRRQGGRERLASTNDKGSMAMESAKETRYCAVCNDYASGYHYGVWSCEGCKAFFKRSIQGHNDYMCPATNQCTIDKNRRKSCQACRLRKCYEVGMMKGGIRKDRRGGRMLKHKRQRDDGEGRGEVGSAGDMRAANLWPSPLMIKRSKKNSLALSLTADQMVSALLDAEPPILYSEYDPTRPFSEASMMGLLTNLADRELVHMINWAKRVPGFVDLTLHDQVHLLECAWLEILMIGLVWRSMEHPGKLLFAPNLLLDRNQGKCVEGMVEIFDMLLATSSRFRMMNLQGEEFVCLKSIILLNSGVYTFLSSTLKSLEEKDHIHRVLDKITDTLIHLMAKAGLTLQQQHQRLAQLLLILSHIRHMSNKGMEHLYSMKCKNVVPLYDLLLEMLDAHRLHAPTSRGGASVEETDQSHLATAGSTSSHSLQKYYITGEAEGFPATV

Consider `Nc1ccc(Sc2ccc(N)cc2)cc1`, for which the compound was classed as inactive in [1] and in test [5]. The activation is -1.33% (inactive) in test [2]; 8.24% (inactive) and -4.53% (inactive) in [3]. For the same compound, the Potency entry in test [4] is “inactive”.
For `C=CC(=O)NCNC(=O)C=C`, the outcome in test [6] and in test [5] was inactive. Besides, the activation in [7] is 20.4% (inactive) and 9.02% (inactive); in [3], 4.39% (inactive) and -21.1% (inactive). Further, the Potency result in test [8], in test [4] and in test [10] was “inactive” throughout. Moreover, in test [9], the max response is -23.6%.
As to `Nc1c(Cl)c(Cl)c(Cl)c(Cl)c1Cl`, in test [7], the activation is 1.01% (inactive). The Potency entry in test [8] and in test [10] was “inactive” in each case. The compound was classed as inactive in test [5]. The max response in [9] stood at 13.6%.
Consider `CCOCCOC(C)=O`, for which the compound was classed as inactive in [6] and in test [5]. Moreover, the activation in [3] was -2.6% (inactive). For the same compound, the Potency result in [4] is “inactive”.
Consider `COc1nn(CSP(=S)(OC)OC)c(=O)s1`, for which the compound was classed as inactive in test [6], in [1] and in test [5]. Besides, the figures for the activation in test [2] and in test [3] were 3.32% (inactive) and 12.2% (inactive), respectively. Moreover, in [4], the Potency result is “inactive”.
On to `CC(C)(O)C(=O)Nc1ccc([N+](=O)[O-])c(C(F)(F)F)c1`, for which the outcome in test [6] was inactive.
For the compound `O=C(O)COc1nc(Cl)c(Cl)cc1Cl`, the result in [6] and in test [1] was inactive. Further, the activation is -0.709% (inactive) in [2] and -16% (inactive) in test [3]. Also, the Potency entry in [4] and in [10] was “inactive” throughout. Besides, the max response in test [9] stood at 110%.
Regarding `Nc1ccc(Cl)cc1`, the outcome in test [6] and in test [5] was inactive. Also, the Potency entry in test [4] was “inactive”.
Regarding `Cc1cc(O)ccc1Cl`, the compound was called inactive in [6], in test [1] and in test [5]. For the same compound, the activation in test [2] was 1.93% (inactive). Moreover, the Potency result in test [4] and in test [10] was “inactive” each time. For the same compound, the max response in test [9] amounted to 44.7%.
For `C=CCC1=C(C)C(OC(=O)C2C(C=C(C)C)C2(C)C)CC1=O` (configuration not stated), the call in [6] was inactive. The activation in test [2] is 7.39% (inactive) and 8.42% (inactive); in test [3] it was 11.4% (inactive) and 2.61% (inactive). Besides, the Potency entry in [4] is “inactive”.
Turning to `CCCN(CCC)c1c([N+](=O)[O-])cc(S(N)(=O)=O)cc1[N+](=O)[O-]`, the call in [6], in [1] and in [5] was inactive. Besides, the activation in test [2] is -1% (inactive); in test [3], -3.33% (inactive). For the same compound, the max response in test [9] turned out to be 53.5%. Also, the Potency entry in test [10] is “inactive”.
With `Nc1cccc2c(N)cccc12`, the Potency result in test [8] and in test [10] was “inactive” each time. In addition, the activation was -1.29% (inactive) and -1.59% (inactive) in [2]; -1.46% (inactive) in test [3]. Further, in test [5], the compound was called inactive. In addition, the max response in [9] was 0.56%.
For the compound `CCCCCC[C@H]1C(=O)O[C@H](C)[C@H](NC(=O)c2cccc(NC=O)c2O)C(=O)O[C@@H](C)[C@@H]1OC(=O)CC(C)C`, the call in test [6] was inactive. The activation in test [2] was -3.37% (inactive); in [3], -11.1% (inactive).
Turning to `CC(=O)[O][Hg][c]1ccccc1`, the values for the Potency in test [8], in [4] and in test [10] were 2240 nM (active), 141 nM (active) and 2820 nM (active), respectively. The activation in test [3] was 23.7% (inactive). In addition, in test [9], the max response was -98.8%.
With `O=[N+]([O-])c1c(Cl)c(Cl)cc(Cl)c1Cl`, the outcome in test [6], in [1] and in test [5] was inactive. Further, in test [2], the activation was -1.27% (inactive). The max response in test [9] was -4.54%. In addition, the Potency entry in test [10] was “inactive”.
For `CCCCCCCCc1ccc(O)cc1`, the activation in test [7] was -7.85% (inactive) and -15.7% (inactive); in test [3], 0.354% (inactive) and -8.06% (inactive). In addition, the result in test [5] was inactive. The max response in test [9] is -43.1% and -32.6%. Moreover, the Potency entry in [10] was “inactive”.
As to `Nc1ccc(N=Nc2ccccc2)cc1`, the call in [1] and in [5] was inactive. Moreover, the activation in test [2] is -11.4% (inactive); in test [3] it was -2.94% (inactive). Moreover, the Potency entry in [4] and in [10] was “inactive” throughout. Further, the max response in [9] came out at 4.67%.
With `C1CCC(NC2CCCCC2)CC1`, the result in [6] and in [5] was inactive. Moreover, the activation in [3] is 3.43% (inactive) and -1% (inactive) and -4.74% (inactive). For the same compound, the Potency entry in test [4] and in test [10] was “inactive” in each case. In addition, the max response in test [9] is 10% and 0.455%.
Take `CC(C)Oc1cccc(NC(=O)c2ccccc2C(F)(F)F)c1`: the result in test [6] and in test [5] was inactive. Also, in [3], the activation is -4.03% (inactive). For the same compound, in test [4], the Potency entry was “inactive”.
Turning to `c1ccc2occc2c1`, in [6], the outcome was inactive. Besides, in test [2], the activation is 3.58% (inactive) and 1.61% (inactive).
Regarding `CCOP(=O)(NC(C)C)Oc1ccc(SC)c(C)c1` (configuration not stated), the activation in [7] was 2.45% (inactive) and -12.7% (inactive); in [2] it was 5.65% (inactive) and 4.82% (inactive); in test [3], 3.01% (inactive) and -4.29% (inactive). Moreover, the compound was called inactive in test [1] and in test [5]. Moreover, in test [9], the max response stood at 97.8%. The Potency entry in test [10] was “inactive”.
Regarding `O=C(O)CCCOc1ccc(Cl)cc1Cl`, the activation in test [7] was -19.7% (inactive). Also, the Potency result in test [8] was “inactive”.
As to `COCCOCCO`, the outcome in [6] and in test [5] was inactive. For the same compound, the max response in test [9] is -0.0574%. Further, the Potency result in test [10] is “inactive”.
For the compound `Nc1ccc([N+](=O)[O-])cc1`, the activation in [7] was 7.63% (inactive); in [2] it was -1.05% (inactive); in [3], 0.519% (inactive). The compound was called inactive in test [1].
For `O=C(O)C(Cl)Cl`, the outcome in test [6] and in test [5] was inactive. For the same compound, the activation in test [3] was -0.327% (inactive). The Potency entry in [4] and in test [10] was “inactive” throughout. Also, the max response in test [9] was -4.92%.
As to `O=S(=O)(c1ccc(Cl)cc1)c1ccc(Cl)cc1`, the compound was called inactive in [6] and in [5]. Besides, in test [3], the activation is -2.41% (inactive) and 8.97% (inactive). Moreover, the Potency result in test [4] and in test [10] was “inactive” each time. For the same compound, the max response in test [9] is -8.84% and -18.1% and 9.46%.
`O=C(O)COc1ccccc1`: the compound was called inactive in test [6] and in test [5]. In addition, the activation in [3] is -4.12% (inactive). For the same compound, the Potency entry in test [4] and in [10] was “inactive” each time. The max response in test [9] stood at 43.8%.
Regarding `Nc1ccc(Cl)cc1N`, the activation is -2.06% (inactive) in [7]; 0.723% (inactive) in [2]; 0.0302% (inactive) and -3.42% (inactive) in test [3]. Besides, the Potency result in test [8] and in [4] was “inactive” each time. Besides, the compound was called inactive in test [1].
